Data: PubChem BioAssay (NCI)
About 83,000 compounds went through this panel and 20% of them were active in at least one assay; those are over-represented in the sample as a whole.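 Note: values are percent growth. 100 is the growth of untreated cells, values between 100 and 0 indicate rising inhibition; between -100 and 0 indicates cell death.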 Calls of active or inactive are those of the source. How the source made its calls: active means growth percent below 10; inactive means the rest.

Columns and labels:
Test in all cases: NCI-60 one-dose screen, 48 h (100 = growth as untreated, 0 = no growth, -100 = all killed)
Details in all cases: 10 µM
SR leukemia = test system: SR leukemia
RPMI-8226 leukemia = test system: RPMI-8226 leukemia
OVCAR-8 ovarian = test system: OVCAR-8 ovarian
OVCAR-5 ovarian = test system: OVCAR-5 ovarian
OVCAR-4 ovarian = test system: OVCAR-4 ovarian
SK-OV-3 ovarian = test system: SK-OV-3 ovarian
OVCAR-3 ovarian = test system: OVCAR-3 ovarian
HS 578T breast = test system: HS 578T breast
NCI/ADR-RES ovarian = test system: NCI/ADR-RES ovarian
T-47D breast = test system: T-47D breast
MDA-MB-435 melanoma = test system: MDA-MB-435 melanoma
SW-620 colon = test system: SW-620 colon
MCF7 breast = test system: MCF7 breast
HCT-116 colon = test system: HCT-116 colon
HCC-2998 colon = test system: HCC-2998 colon
KM12 colon = test system: KM12 colon
BT-549 breast = test system: BT-549 breast
IGROV1 ovarian = test system: IGROV1 ovarian

Measured: growth

CCN(CC)CCOc1cccc2c1C(=O)c1ccccc1C2=O
inactive: SR leukemia 88.4% | RPMI-8226 leukemia 86% | OVCAR-8 ovarian 85.7% | OVCAR-5 ovarian 102% | OVCAR-4 ovarian 86.7% | SK-OV-3 ovarian 82.2% | OVCAR-3 ovarian 102% | HS 578T breast 90% | NCI/ADR-RES ovarian 92.5% | T-47D breast 107% | MDA-MB-435 melanoma 100% | SW-620 colon 87.6% | MCF7 breast 92.1% | HCT-116 colon 70.4% | HCC-2998 colon 102% | KM12 colon 98%

COC(=O)c1cc2oc(/C=C3/SC(=S)N(N)C3=O)cc2n1Cc1ccccc1
inactive: SR leukemia 20.8% | OVCAR-8 ovarian 31.1% | OVCAR-5 ovarian 72.6% | OVCAR-4 ovarian 51% | SK-OV-3 ovarian 98.2% | OVCAR-3 ovarian 55% | T-47D breast 75.6% | BT-549 breast 36.5% | MDA-MB-435 melanoma 19.2% | MCF7 breast 21% | HCC-2998 colon 80.2% | KM12 colon 58.9%
active: RPMI-8226 leukemia -4.46% | HS 578T breast -27.4% | SW-620 colon -43.3%

NS(=O)(=O)c1ccc(N2N=C(c3ccccc3)CCC2=O)cc1
inactive: SR leukemia 66.5% | RPMI-8226 leukemia 94.5% | OVCAR-8 ovarian 98% | OVCAR-5 ovarian 112% | OVCAR-4 ovarian 95.8% | IGROV1 ovarian 105% | OVCAR-3 ovarian 158% | HS 578T breast 113% | NCI/ADR-RES ovarian 98% | T-47D breast 102% | BT-549 breast 223% | MDA-MB-435 melanoma 97.3% | SW-620 colon 109% | MCF7 breast 95.4% | HCT-116 colon 86.8% | HCC-2998 colon 97% | KM12 colon 188%

COc1ccc(C(=O)COc2cccc(/C=C3\Cc4ccccc4C3=O)c2)cc1
inactive: SR leukemia 56.7% | RPMI-8226 leukemia 57.9% | OVCAR-8 ovarian 91.7% | OVCAR-5 ovarian 88.5% | OVCAR-4 ovarian 76.8% | OVCAR-3 ovarian 97.2% | HS 578T breast 86.9% | NCI/ADR-RES ovarian 74.4% | T-47D breast 73.8% | BT-549 breast 74.5% | MDA-MB-435 melanoma 58.8% | SW-620 colon 89.5% | MCF7 breast 65.9% | HCT-116 colon 84.4% | HCC-2998 colon 92.9%

O=C(COc1cccc(/C=C2\CSc3ccc(Cl)cc3C2=O)c1)c1ccc(Cl)cc1
inactive: OVCAR-8 ovarian 66.9% | OVCAR-5 ovarian 86.7% | OVCAR-4 ovarian 75% | SK-OV-3 ovarian 86.2% | OVCAR-3 ovarian 90.3% | HS 578T breast 93% | T-47D breast 45.2% | BT-549 breast 20.2% | MDA-MB-435 melanoma 87.7% | HCT-116 colon 42% | HCC-2998 colon 32.9%
active: SR leukemia -3.18% | RPMI-8226 leukemia -25.1% | SW-620 colon -71.6% | MCF7 breast -35.1%

COc1ccc(-c2csc(NC(=O)c3ccc(Cc4n[nH]c(=O)c5cccnc45)cc3)n2)cc1
active: BT-549 breast -17.8%
inactive: SR leukemia 118% | RPMI-8226 leukemia 82.6% | OVCAR-8 ovarian 93.8% | OVCAR-5 ovarian 95% | OVCAR-4 ovarian 94.5% | IGROV1 ovarian 75.4% | OVCAR-3 ovarian 103% | HS 578T breast 99.1% | NCI/ADR-RES ovarian 94.1% | T-47D breast 68.8% | MDA-MB-435 melanoma 98.8% | SW-620 colon 95.2% | MCF7 breast 77.4% | HCT-116 colon 91.9% | HCC-2998 colon 90.1% | KM12 colon 98.5%

Cc1ccc(/C=C2/C(=O)N(C)c3ccc(S(=O)(=O)Nc4ccc(C(C)(C)C)cc4)cc32)s1
inactive: SR leukemia 57.9% | RPMI-8226 leukemia 55.6% | OVCAR-8 ovarian 41.3% | OVCAR-5 ovarian 73% | OVCAR-4 ovarian 44.4% | IGROV1 ovarian 70.8% | OVCAR-3 ovarian 88.3% | HS 578T breast 88.7% | NCI/ADR-RES ovarian 55.8% | T-47D breast 80.5% | BT-549 breast 97.1% | MDA-MB-435 melanoma 83.1% | SW-620 colon 96.7% | MCF7 breast 72.4% | HCT-116 colon 55.4% | HCC-2998 colon 87.8% | KM12 colon 82.4%

CN(C)CCCN1c2ccccc2CCc2ccc(Cl)cc21
inactive: SR leukemia 49.2% | RPMI-8226 leukemia 47.8% | OVCAR-8 ovarian 77.1% | OVCAR-5 ovarian 77.5% | OVCAR-4 ovarian 53.1% | IGROV1 ovarian 59.3% | OVCAR-3 ovarian 72.3% | HS 578T breast 68.7% | NCI/ADR-RES ovarian 59.5% | T-47D breast 41.3% | BT-549 breast 77.8% | MDA-MB-435 melanoma 28.5% | SW-620 colon 89% | MCF7 breast 50.8% | HCT-116 colon 43% | KM12 colon 79.3%
active: HCC-2998 colon -13.4%

Cc1ccc(S(=O)(=O)N(C)CCCCCC(=O)O)cc1
inactive: SR leukemia 101% | RPMI-8226 leukemia 113% | OVCAR-8 ovarian 103% | OVCAR-5 ovarian 101% | OVCAR-4 ovarian 106% | SK-OV-3 ovarian 112% | OVCAR-3 ovarian 106% | HS 578T breast 108% | NCI/ADR-RES ovarian 98.6% | T-47D breast 95.7% | MDA-MB-435 melanoma 105% | SW-620 colon 109% | MCF7 breast 89.5% | HCT-116 colon 100% | HCC-2998 colon 105% | KM12 colon 95.3%
